Only some compounds are listed: those with a hit (about 6.6% of all), similar ones and a draw of the others.
Gli-Sufu block – antagonists of Gli-Sufu signaling; actives 0.74% (n = 340,000); inhibition, % at 5 µM; Sufu-KO-LIGHT fibroblasts, Gli luciferase reporter luminescence;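 active = inhibition above about 55%, limit read from the data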
Beta cell apopt – blocks beta cell apoptosis. INS-1E cytokine-induced death, ATP luminescence, 48 h; percent of positive-control rescue, neutral wells zero. protection from apoptosis, % (test concentration not listed). actives 0.8% (n = 300,000). AID 435005;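 active = Every replicate reaches about 75%, or at least half do and their mean reaches it too, limit read from the data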;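 note: higher means more ATP so stronger rescue from cytokine killing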
Mdm2-MdmX inh – inhibitors of human Mdm2/MdmX interaction | O15151+Q00987 | actives 3% (n = 330,000) | AID 485346 | inhibition, % at 8 µM | SaOS-2 split-luciferase Mdm2/MdmX complementation, luminescence;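 active = inhibition of at least 50% at 8 µM in the primary screen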
MPTP inh – permeability transition pore inhibition; isolated mouse mitochondria, Ca2+ swelling absorbance, 30 min; inhibition, % at 10 µM; actives 1.4% (n = 360,000);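 active = inhibition of 50% or more, scaled per plate between neutral and stimulator controls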
GRIN3A LBD mod – modulators (binders) of human NR3A ligand-binding domain | actives 2.5% (n = 340,000) | NR3A LBD differential scanning fluorimetry, Tm shift; 0% = protein alone, 100% = glycine-bound protein | Tm shift relative to glycine control, % at 25 µM;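 active = melting temperature shift of at least 10% of the positive control shift, at one fixed dose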
CSC inhib – blocks cancer stem cells. cancer stem cell-like cells viability, luminescence. inhibition, % at 7.5 µM. actives 1.1% (n = 300,000). AID 2717; in the data active = inhibition above about 75%; tested in HMLE shEcad cells
Each line names hits and unclear results; the compound was inactive in the other large screens.

O=C(Nc1cccc(S(=O)(=O)N2CCCCC2)c1)C1CCCN1S(=O)(=O)c1ccccc1F (stereo unspecified)	none
Cc1c(NS(=O)(=O)c2ccc(N(C)C3CCCCC3)c([N+](=O)[O-])c2)c(=O)n(-c2ccccc2)n1C	none
COc1ccc(Nc2ccc([N+](=O)[O-])cn2)cc1	none
CC(C)n1cnc2cc(NCc3ccccn3)ccc21	none
CC(C)=C1C(=O)NN(c2ccc(F)c(Cl)c2)C1=O	none
COc1cc(C(=O)N(Cc2ccccc2)c2cccc(C)c2)ccc1OC(F)F	GRIN3A LBD mod 14.1
O=C(CN1CCN(CC(=O)Nc2ccc(Cl)cc2)CC1)Nc1ccc(F)cc1	none
CC1CC/C(=C\c2ccc3c(c2)OCO3)C(=O)/C1=C/c1ccc2c(c1)OCO2 (stereo unspecified)	CSC inhib 80.6
Cc1ccc(NS(=O)(=O)c2cc(NC(=O)c3ccc4c(c3)NC(=O)CS4)ccc2Cl)c(C)c1	GRIN3A LBD mod 15.7
COc1cc(CNC(=O)C2CC(O)CN2C(=O)Nc2ccccc2)cc(OC)c1OC (stereo unspecified)	none (no result: Gli-Sufu block, Beta cell apopt, Mdm2-MdmX inh, GRIN3A LBD mod, CSC inhib)
COc1ccc(-c2c(-c3ccc(O)cc3O)n[nH]c2C(F)(F)F)cc1	none
CC1CCCCC1NC(=O)/C(C#N)=C/c1ccc2c(c1)OCCO2 (stereo unspecified)	GRIN3A LBD mod 13.1 (no result: MPTP inh)
C#CCOCCOCCOCCNc1nc(N2CCN(C(=O)CCCCCCCCCCNC(=O)[C@H](CCCCN)n3cc(C[C@@H](C)CC)nn3)CC2)nc(N2CCN(C(=O)CCCCCCCCCCNC(=O)[C@H](CCCN=C(N)N)n3cc(C[C@@H](C)CC)nn3)CC2)n1	Beta cell apopt 99, CSC inhib 102
CC(=O)c1sc(N/N=C\c2ccc(Br)cc2)nc1C	GRIN3A LBD mod 16 (no result: Beta cell apopt)
COc1cc(/C=N/N2CCOCC2)ccc1OCc1ccccc1	none
Cc1cccc(-c2cc(N)n(-c3ccccc3)n2)c1	GRIN3A LBD mod 31 (no result: Beta cell apopt, Mdm2-MdmX inh, CSC inhib)
Nc1nc2n(n1)C(c1ccco1)CC(c1ccc(Cl)cc1)N2 (stereo unspecified)	none
CCc1ccc(S(=O)(=O)ON2C(=O)c3ccccc3C2=O)cc1	GRIN3A LBD mod 16 (no result: Beta cell apopt, CSC inhib)
C=CCc1ccc(OCCCN2CCCC(C)C2)c(OC)c1 (stereo unspecified)	none (no result: Beta cell apopt)
COc1cccc(C(=O)/C=C/Nc2ccc(S(=O)(=O)Nc3nc(C)cc(C)n3)cc2)c1	none
O=S1(=O)CCC(NC(=S)NCCNC(=S)NC2CCS(=O)(=O)C2)C1 (stereo unspecified)	GRIN3A LBD mod 20.5 (no result: CSC inhib)
O=C(N/N=C\c1ccc(F)cc1)c1ccc(Cn2cc(Br)c([N+](=O)[O-])n2)o1	none
O=Cc1ccc(-c2c(-c3ccccc3)oc3c2C(OCCCCO)CCC3)o1 (stereo unspecified)	none (no result: Gli-Sufu block, Beta cell apopt, Mdm2-MdmX inh, GRIN3A LBD mod, CSC inhib)
O=C(Cc1ccc(Cl)cc1)NCC(=O)N1CCC2(CC1)NCCc1[nH]cnc12	none (no result: Gli-Sufu block, Beta cell apopt, Mdm2-MdmX inh, GRIN3A LBD mod, CSC inhib)
N#Cc1c(-c2ccc(Cl)cc2)cc(-c2ccccc2)nc1SCC(=O)O	none
CN(C)CCN1C(=O)c2cccc3cc([N+](=O)[O-])cc(c23)C1=O	Gli-Sufu block 69 (no result: Beta cell apopt, Mdm2-MdmX inh, CSC inhib)
Fc1ccccc1Nc1nc2ccccc2o1	GRIN3A LBD mod 34
Cc1ccc(N2CC(C(=O)Nc3nnc(SCC(N)=O)s3)CC2=O)cc1 (stereo unspecified)	none
N/C(=N\OC(=O)c1ccc([N+](=O)[O-])cc1)c1ccc(Br)cc1	none

High-throughput results from PubChem BioAssay.
